Measurements taken from ChEMBL document CHEMBL3988442, “University of Dundee, Small-Polar-MMV Screening Library” (2021).
For part of these data: Measured potencies and affinities stand elsewhere.

Columns and labels:
Set-up in all cases: scale not given: direction of the effect not stated beside the values
[1] = target: Protein translocase subunit SecA (Escherichia coli (strain K12)) (UniProt P10408); assay: Assay to Identify E. coli SecA ATPase Inhibitors; format: functional; settings: 30 µM
[2] = target: T1, Ubiquitin-activating enzyme e1, putative (Leishmania donovani (strain BPK282A1)) (UniProt E9BSI1); assay: Leishmania donovani Ubiquitin Activating Enzyme (LdE1); format: functional; settings: 30 µM
T1 sequence (whole entry): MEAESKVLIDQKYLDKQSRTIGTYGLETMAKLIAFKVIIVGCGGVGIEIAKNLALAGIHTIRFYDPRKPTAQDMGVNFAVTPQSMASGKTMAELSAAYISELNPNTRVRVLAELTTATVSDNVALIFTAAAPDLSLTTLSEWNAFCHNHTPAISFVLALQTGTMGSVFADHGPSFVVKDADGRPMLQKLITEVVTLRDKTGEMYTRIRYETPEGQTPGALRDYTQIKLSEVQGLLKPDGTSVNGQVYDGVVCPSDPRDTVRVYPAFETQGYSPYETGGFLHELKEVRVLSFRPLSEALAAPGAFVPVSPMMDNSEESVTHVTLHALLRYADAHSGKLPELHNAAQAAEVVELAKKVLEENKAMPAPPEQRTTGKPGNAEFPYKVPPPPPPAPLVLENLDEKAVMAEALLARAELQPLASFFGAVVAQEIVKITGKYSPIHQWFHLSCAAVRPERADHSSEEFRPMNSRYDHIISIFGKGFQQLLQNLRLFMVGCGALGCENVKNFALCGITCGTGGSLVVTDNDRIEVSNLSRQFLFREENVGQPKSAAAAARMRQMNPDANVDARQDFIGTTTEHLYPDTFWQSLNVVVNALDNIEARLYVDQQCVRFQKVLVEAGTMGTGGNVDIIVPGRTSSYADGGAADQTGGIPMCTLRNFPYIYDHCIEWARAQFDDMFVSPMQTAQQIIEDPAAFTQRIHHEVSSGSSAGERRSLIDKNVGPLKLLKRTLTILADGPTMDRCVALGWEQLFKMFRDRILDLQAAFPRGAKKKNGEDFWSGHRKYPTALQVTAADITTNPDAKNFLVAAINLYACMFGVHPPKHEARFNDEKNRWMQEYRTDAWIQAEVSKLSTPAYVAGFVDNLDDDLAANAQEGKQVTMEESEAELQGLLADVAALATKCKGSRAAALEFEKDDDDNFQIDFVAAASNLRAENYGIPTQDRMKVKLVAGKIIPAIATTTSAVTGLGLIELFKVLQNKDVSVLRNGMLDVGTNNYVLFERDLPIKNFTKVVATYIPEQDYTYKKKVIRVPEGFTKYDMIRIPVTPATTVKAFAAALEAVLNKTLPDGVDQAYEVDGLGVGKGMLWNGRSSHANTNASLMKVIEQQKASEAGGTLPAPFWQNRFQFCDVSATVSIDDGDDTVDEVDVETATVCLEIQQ

[3] = target: Sialic acid-binding Ig-like lectin 9 (Homo sapiens) (UniProt Q9Y336); assay: Hs-Siglec9 ALPHAscreen SOP 20170721; settings: 10 µM
Chain of Sialic acid-binding Ig-like lectin 9 (Homo sapiens) (Q9Y336 whole entry): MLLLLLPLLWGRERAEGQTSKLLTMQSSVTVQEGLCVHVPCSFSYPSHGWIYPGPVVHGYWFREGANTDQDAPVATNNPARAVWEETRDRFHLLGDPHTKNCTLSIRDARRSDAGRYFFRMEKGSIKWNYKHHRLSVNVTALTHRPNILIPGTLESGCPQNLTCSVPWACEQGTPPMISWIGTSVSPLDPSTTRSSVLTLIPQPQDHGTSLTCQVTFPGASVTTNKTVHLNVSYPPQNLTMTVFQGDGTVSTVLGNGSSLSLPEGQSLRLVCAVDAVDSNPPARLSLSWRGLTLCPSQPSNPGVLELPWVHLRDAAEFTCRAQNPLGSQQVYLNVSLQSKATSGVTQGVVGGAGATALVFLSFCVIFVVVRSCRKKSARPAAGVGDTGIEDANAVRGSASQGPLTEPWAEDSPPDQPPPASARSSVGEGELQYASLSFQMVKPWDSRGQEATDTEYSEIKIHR

Trypanosoma cruzi = assay: Trypanosoma cruzi phosphomannomutase and mannose-1-phosphate guanylyltransferase assay; format: functional; settings: 10 µM
[4] = target: T2, Arginase-2, mitochondrial (Homo sapiens) (UniProt P78540); assay: in vitro enzyme assay to detect the production of urea directly proportional to the activity of Arginase II; format: functional; settings: 33.3 µM; further: in the data most compounds retested in dose-response had high values
T2 sequence (whole entry): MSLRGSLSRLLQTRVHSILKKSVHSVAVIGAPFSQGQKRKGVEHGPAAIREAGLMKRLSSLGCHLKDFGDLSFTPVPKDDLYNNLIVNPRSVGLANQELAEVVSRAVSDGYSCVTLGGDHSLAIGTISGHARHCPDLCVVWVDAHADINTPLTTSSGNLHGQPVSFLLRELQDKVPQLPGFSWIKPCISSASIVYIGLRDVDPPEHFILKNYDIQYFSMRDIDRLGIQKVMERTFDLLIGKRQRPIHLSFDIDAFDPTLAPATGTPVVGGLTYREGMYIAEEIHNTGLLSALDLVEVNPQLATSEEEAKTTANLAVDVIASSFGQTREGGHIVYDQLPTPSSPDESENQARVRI

[5] = target: T3, Proteasome subunit beta (Trypanosoma cruzi) (UniProt O96673); assay: Trypanosoma cruzi proteasome chymotrypsin-like activity (TcProtChymo) assay.; further: in the data most compounds retested in dose-response had high values; format: functional; settings: 9.37 µM
T3 sequence (whole entry): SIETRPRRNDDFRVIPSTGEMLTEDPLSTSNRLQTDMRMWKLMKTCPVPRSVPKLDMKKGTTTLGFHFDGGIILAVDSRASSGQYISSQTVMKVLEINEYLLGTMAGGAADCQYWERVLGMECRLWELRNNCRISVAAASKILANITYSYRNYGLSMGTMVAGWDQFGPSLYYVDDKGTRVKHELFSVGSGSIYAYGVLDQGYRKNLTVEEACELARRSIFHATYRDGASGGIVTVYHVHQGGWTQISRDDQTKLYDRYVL

Homo sapiens = species on record: Homo sapiens; assay: To identify inhibition of the IFN signalling (Jak-Stat) pathway via expression of an eGFP reporter gene under the control of an IFN-stimulated response element (ISRE) containing MxA promoter.; format: functional; settings: 30 µM
[6] = target: T4, Tyrosyl-tRNA synthetase, putative (Trypanosoma cruzi (strain CL Brener)) (UniProt Q4DSP6); assay: Trypanosoma cruzi tyrosyl tRNA synthetase (TcYRS) _High Tyrosine SOP; format: functional; settings: 30 µM; further: in the data most compounds retested in dose-response had high values
T4 sequence (whole entry): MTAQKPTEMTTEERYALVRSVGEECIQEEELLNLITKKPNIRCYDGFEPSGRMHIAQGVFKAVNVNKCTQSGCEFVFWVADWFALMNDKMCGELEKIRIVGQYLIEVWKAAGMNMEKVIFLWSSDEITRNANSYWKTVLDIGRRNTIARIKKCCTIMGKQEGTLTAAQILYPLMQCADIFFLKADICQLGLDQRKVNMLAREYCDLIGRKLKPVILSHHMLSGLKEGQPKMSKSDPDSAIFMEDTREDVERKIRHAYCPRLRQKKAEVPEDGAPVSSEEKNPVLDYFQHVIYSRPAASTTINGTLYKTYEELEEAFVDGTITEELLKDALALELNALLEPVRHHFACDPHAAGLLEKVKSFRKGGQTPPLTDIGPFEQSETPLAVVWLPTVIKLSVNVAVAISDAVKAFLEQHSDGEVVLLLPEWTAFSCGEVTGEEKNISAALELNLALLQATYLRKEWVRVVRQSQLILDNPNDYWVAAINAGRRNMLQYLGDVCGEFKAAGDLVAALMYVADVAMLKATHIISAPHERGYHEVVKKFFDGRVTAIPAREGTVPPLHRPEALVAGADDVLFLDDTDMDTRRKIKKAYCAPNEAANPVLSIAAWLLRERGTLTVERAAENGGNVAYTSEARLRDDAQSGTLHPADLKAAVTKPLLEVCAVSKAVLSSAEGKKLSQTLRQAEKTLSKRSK

[7] = target: T4, Tyrosyl-tRNA synthetase, putative (Trypanosoma cruzi (strain CL Brener)); assay: Trypanosoma cruzi tyrosyl tRNA synthetase (TcYRS) SOP; format: functional; settings: 30 µM
[8] = target: Chromo domain-containing protein 1 (Saccharomyces cerevisiae (strain ATCC 204508 / S288c) (Baker's yeast)) (UniProt P32657); assay: ScCHD-1 Enzyme Inhibition Assay; format: functional; settings: 30 µM; further: in the data most compounds retested in dose-response had high values
Chain of Chromo domain-containing protein 1 (Saccharomyces cerevisiae (strain ATCC 204508 / S288c) (Baker's yeast)) (P32657 whole entry, the tested form may be a part): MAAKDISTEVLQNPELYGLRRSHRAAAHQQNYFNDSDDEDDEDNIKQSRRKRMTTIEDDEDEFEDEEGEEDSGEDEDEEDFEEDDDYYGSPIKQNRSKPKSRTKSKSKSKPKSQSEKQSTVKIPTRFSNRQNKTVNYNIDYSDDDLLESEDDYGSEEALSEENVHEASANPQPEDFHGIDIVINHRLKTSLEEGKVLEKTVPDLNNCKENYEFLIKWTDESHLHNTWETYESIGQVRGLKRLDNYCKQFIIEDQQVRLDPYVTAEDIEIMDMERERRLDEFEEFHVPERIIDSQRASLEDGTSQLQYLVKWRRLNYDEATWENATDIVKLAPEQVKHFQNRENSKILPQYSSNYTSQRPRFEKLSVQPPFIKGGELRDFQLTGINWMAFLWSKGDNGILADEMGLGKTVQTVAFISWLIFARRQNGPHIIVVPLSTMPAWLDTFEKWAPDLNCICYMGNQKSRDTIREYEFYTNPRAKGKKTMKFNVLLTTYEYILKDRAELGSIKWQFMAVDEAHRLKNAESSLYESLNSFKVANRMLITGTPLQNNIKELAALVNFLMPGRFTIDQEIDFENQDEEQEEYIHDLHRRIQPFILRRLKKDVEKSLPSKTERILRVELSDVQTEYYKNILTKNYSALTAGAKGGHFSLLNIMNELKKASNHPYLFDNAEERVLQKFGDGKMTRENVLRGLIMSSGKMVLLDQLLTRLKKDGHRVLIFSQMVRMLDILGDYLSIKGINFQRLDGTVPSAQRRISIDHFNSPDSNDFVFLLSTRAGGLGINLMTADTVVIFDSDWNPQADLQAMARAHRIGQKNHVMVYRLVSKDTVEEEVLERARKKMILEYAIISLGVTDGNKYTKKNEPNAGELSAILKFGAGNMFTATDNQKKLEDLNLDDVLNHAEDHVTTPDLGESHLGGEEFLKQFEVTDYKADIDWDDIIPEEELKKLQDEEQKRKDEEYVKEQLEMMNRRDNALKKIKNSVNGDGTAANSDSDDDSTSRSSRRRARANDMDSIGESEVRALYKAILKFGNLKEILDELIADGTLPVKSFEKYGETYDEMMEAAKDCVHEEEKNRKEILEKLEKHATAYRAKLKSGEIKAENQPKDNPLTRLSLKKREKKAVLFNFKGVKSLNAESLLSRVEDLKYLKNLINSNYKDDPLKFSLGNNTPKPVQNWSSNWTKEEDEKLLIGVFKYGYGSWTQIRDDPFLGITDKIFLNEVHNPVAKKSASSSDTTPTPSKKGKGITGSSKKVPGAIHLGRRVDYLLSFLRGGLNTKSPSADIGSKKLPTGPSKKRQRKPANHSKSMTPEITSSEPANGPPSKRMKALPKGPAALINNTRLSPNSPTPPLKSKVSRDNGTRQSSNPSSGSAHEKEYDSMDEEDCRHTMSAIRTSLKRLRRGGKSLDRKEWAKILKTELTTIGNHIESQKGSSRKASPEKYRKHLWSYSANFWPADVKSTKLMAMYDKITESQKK

Chain of Protein translocase subunit SecA (Escherichia coli (strain K12)) (P10408 whole entry): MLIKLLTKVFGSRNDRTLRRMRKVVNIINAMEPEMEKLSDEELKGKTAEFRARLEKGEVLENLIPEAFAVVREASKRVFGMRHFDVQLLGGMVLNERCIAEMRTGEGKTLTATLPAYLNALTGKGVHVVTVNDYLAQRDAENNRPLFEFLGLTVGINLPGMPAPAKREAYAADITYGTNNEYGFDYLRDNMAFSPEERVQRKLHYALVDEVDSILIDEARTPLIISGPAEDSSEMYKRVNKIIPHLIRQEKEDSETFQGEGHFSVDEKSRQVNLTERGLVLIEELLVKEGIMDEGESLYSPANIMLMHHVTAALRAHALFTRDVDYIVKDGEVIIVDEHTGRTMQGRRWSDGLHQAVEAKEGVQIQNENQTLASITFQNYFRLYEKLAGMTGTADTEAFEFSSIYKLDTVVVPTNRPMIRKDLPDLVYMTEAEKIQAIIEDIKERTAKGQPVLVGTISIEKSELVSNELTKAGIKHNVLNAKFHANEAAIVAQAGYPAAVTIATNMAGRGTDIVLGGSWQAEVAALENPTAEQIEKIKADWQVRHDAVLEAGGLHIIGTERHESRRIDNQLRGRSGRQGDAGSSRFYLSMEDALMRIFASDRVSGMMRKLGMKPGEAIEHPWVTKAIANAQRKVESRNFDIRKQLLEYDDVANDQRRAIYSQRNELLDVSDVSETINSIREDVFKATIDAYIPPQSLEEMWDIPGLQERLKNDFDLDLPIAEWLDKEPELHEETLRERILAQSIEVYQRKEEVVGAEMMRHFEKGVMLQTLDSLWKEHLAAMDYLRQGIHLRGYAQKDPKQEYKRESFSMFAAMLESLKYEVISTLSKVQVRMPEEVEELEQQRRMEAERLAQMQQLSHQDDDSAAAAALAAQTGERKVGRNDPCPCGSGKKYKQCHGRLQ

| Structure (SMILES) | Percent Effect [1] | Percent Effect [2] | Percent Effect [3] | Percent Effect (Trypanosoma cruzi) | Percent Effect [4] | Percent Effect [5] | Percent Effect (Homo sapiens) | Percent Effect [6] | Percent Effect [7] | Percent Effect [8] |
| --- | --- | --- | --- | --- | --- | --- | --- | --- | --- | --- |
| CCS(=O)(=O)CCN1CCC(N(C)Cc2noc(C(C)C)n2)C1 (stereo not given) | -8.69% | 13% | 9.47% | -1.87% | -0.205% | 10.3% | 10.2% | 4.9% | 11.8% | -6.07% |
| CCCN1CCCn2nc(CNS(=O)(=O)c3ccc(C)cc3)cc2C1 | -8.28% | 2.7% | 2.48% | -5.72% | -3.85% | 10.3% | 5.89% | 3.72% | 9.76% | -1.82% |
| CNC(=O)c1ccc(CN(C(=O)c2scnc2C)C2CC2)cc1 | -5.91% | -7.69% | -10.3% | -0.845% | -2.87% | 3.67% | 17.5% | -3.35% | -6.02% | -4.57% |
| CCN(C)Cc1cnc(S(=O)(=O)CC)n1CCOC | -9.54% | 0% | -2.25% | -3.4% | 2.45% | -0.856% | 0.566% | 1.6% | 4.88% | 2.11% |
| Cc1ccc(C(=O)N2C[C@H]3CCC[C@@]3(COCc3cccnc3)C2)s1 | -4.31% | 6.49% | -5.03% | -4.38% | 1.22% | 15.4% | 3.36% | 5.79% | 5.13% | 5.28% |
| O=C(CCOc1ccc(Cl)cc1)N1CCN(c2cnccn2)CC1 | -5.29% | 18.2% | 5.24% | -0.746% | 0.615% | 10.2% | 25.2% | 9.8% | 21.2% | -8.03% |
